In the library only some 1.3% were active in any assay of this set; here they are far more common.
Sa ugtP lethal = compounds lethal to S. aureus RN4220 ugtP deletion mutant. growth inhibition, % (no concentration beside the values). actives 0.54% (n = 330,000). AID 1259309. OD600 growth, 16 h; in the data active means growth inhibition above about 68%;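 further: plate controls were untreated wells for no effect and antibiotic for full effect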
RN4220 kill = S. aureus RN4220 growth inhibition. OD600, 16 h. inhibition, % (no concentration beside the values). actives 0.33% (n = 330,000); in the data active means inhibition above about 85%;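 further: plate controls were untreated cells for no effect and reference antibiotic for full effect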
MazEF act = MazEF (E. coli) toxin RNase activation | P0AE70 | FAM/BHQ RNA-DNA oligo cleavage fluorescence, 5 h | activation, % at 20 µM | actives 0.32% (n = 350,000); in the data active means activation above about 50%
Target sequence (P0AE70 whole entry, looked up): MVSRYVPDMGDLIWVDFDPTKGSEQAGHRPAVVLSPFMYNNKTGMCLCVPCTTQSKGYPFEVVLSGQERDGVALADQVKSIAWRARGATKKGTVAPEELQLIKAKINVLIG
CCHFV vOTU inh = CCHFV vOTU protease inhibition | Pep-AMC fluorescence | inhibition, % at 11.5 µM | actives 0.55% (n = 370,000) | AID 651958; in the data active means inhibition above about 30%; further: 0% = vehicle wells with enzyme and 100% = no enzyme wells
Mtb bLac sens = beta-lactam sensitization of Mtb H37Rv; M. tuberculosis H37Rv growth with meropenem, percent inhibition; inhibition, % at 25 µM; actives 0.27% (n = 330,000); call rule not given here;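 further: growth measured after seven days incubation then overnight dye step; 0% = bacteria only wells and 100% = bacteria with antibiotic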
SARS 3CLpro inh-1 = SARS-CoV 3CLpro protease inhibition | P0C6X7 | recombinant SARS-CoV 3CLpro, quenched FRET peptide cleavage | inhibition, % at 6 µM | actives 0.14% (n = 290,000); in the data active means inhibition above about 12%
SARS 3CLpro inh-2 = SARS 3CLpro inhibition, confirmation assay. shares compounds with SARS 3CLpro inh-1. QFRET protease activity assay. inhibition, % at 6 µM. actives 36% (n = 380). AID 1879; in the data active means inhibition above about 13%
The depositor's hits bear a star; ? = inconclusive; . = no result shown.

SMILES | Sa ugtP lethal | RN4220 kill | MazEF act | CCHFV vOTU inh | Mtb bLac sens | SARS 3CLpro inh-1 | SARS 3CLpro inh-2
COc1ccc(C=NNC(=S)SC)cc1OC | 1 | 11 | . | . | . | . | .
CC(C)CC(NC(=O)c1nc[nH]c1C(=O)NC1CCN(C(=O)OC(C)(C)C)CC1)C(=O)OC(C)(C)C (configuration not stated) | 3 | 6 | . | . | . | . | .
Cn1nc(N)c2c(-c3ccc(Cl)cc3)c(C#N)c(N)nc21 | 0 | 8 | 6 | -8 | -2 | -4 | .
Cc1ccc(-n2c(SCC(=O)NN=Cc3ccc(C)s3)nnc2-c2ccccc2)cc1 | -2 | 4 | . | . | . | . | .
Cc1ccc(C(=O)Oc2ccc3c(c2)ncn3C)cc1 | -2 | 1 | -1 | -2 | 75 | 22* | 31*
CCOc1ccc(Oc2c(C=NNC(=O)COc3ccccc3OC)c(C)nn2-c2ccccc2)cc1 | -7 | -4 | . | . | . | . | .
NC(=O)CCn1c(C(=O)c2ccc(Cl)cc2)c2ccccc2[n+]1[O-] | -11 | 5 | 1 | -2 | -5 | 46* | 48*
Cn1cnc2cc(NC(=O)c3ccc(Cl)cc3)ccc21 | 10 | 5 | -4 | 9 | -2 | 33* | 31*
CCOc1ccccc1C=NNc1cc(C)nc2ccc(C)cc12 | 7 | 5 | . | . | . | . | .
Cn1cnc2cc(OC(=O)c3ccccc3)ccc21 | -1 | -2 | 1 | -17 | 6 | 15* | 10
O=[N+]([O-])/C=C/c1cn(Cc2ccccc2)c2ccccc12 | 19 | 35 | 10 | -2 | 97 | 13* | -2
CON=C(C(=O)NC1C(=O)N2C(C(=O)O)=C(CSc3nc(=O)c(=O)[nH]n3C)CSC12)c1csc(N)n1 (configuration not stated) | . | . | -2 | 6 | . | . | .
CCN(c1ccc(OC)cc1)S(=O)(=O)c1nnc(NC(=O)COc2ccc(C)cc2)s1 | 0 | 2 | 0 | . | 25 | 13* | 1
COc1ccc2cc(C3(C)NC(=O)N(CC(=O)NCc4ccco4)C3=O)ccc2c1 (configuration not stated) | -7 | 2 | 3 | -5 | -1 | 16* | 12*
CC(C)CNS(=O)(=O)c1ccc(CCC(=O)Nc2cc(Cl)ccc2Oc2ccccc2)cc1 | -9 | 0 | 7 | 17 | 0 | 12* | 1
COc1ccc(C(C(=O)NCC2CCCO2)N(C(=O)Cn2nnc3ccccc32)c2ccc(NC(C)=O)cc2)c(OC)c1 (configuration not stated) | 3 | 3 | 11 | -9 | -3 | 18* | 11
COc1ccc(C(=O)/C(C#N)=N/Nc2ccc([N+](=O)[O-])cc2)cc1 | . | . | 3 | -7 | 21 | 3 | .
Cc1c(/C=N/n2cnnc2)c2ccccc2n1CCOc1ccc(Cl)cc1 | . | . | 113* | 7 | 3 | 2 | .
O=C1c2ccccc2C(=O)N1CCCCc1cn(CC2CCC(C3CCC(Cn4cc(CCCCN5C(=O)c6ccccc6C5=O)nn4)O3)O2)nn1 (configuration not stated) | 10 | 6 | . | . | . | . | .
O=[N+]([O-])c1ccc(O)c2cccnc12 | 7 | 1 | -7 | 1 | 1 | -1 | .
COc1ccc2c(c1)N(C)/C(=C/c1cccc[n+]1C)S2 | 90* | 21 | -31 | -6 | -6 | -5 | .
CCOc1cc(C=NNC(=O)c2ccc(NC(=O)CC)cc2)ccc1OC(=O)c1ccccc1 | -8 | 6 | . | . | . | . | .
COc1cc(OC)c(OC)cc1/C=C1/C(=O)NC(=O)N(Cc2ccccc2)C1=O | 0 | -1 | -15 | 0 | 6 | 0 | .
CNC(=O)N(O)C1N(/N=C/c2cccs2)C(=S)SC1(C)C (configuration not stated) | . | . | 9 | -7 | -8 | 13* | 2
Oc1ccc(C=NNc2nncc(-c3ccccc3)n2)cc1 | 2 | 2 | . | . | . | . | .
SMILES | Sa ugtP lethal | RN4220 kill | MazEF act | CCHFV vOTU inh | Mtb bLac sens | SARS 3CLpro inh-1 | SARS 3CLpro inh-2
Nn1cnnc1NN=Cc1ccc(Cl)cc1Cl | 2 | -4 | . | . | . | . | .
CCN(CC)c1ccc2cc(C(C)=O)c(=O)oc2c1 | -6 | 1 | -186 | 23 | 14 | -4 | .
Cc1ccc(C(=O)NC(C#N)=C(Cl)Cl)cc1 | 10 | 9 | 0 | 7 | . | 13* | 1
N#C/C(=C\c1ccco1)C(=O)Nc1ccc(S(N)(=O)=O)cc1 | 0 | 2 | 11 | 12 | 0 | -4 | .
CN(C(=S)Nc1ccccc1)c1ccccc1 | 9 | 5 | 4 | 1 | 4 | -1 | .
COc1ccc(NC(=O)c2ccc3c(=O)n(-c4ccc(OC)cc4OC)c(=S)[nH]c3c2)cc1 | 2 | 10 | 7 | -4 | 59 | 14* | -4
CC1(C)Cc2c(sc3nc(-c4cc5ccccc5o4)n(N)c(=O)c23)CO1 | 1 | 4 | 9 | 7 | -1 | 13* | -5
Cc1sc(NC(=O)CCl)c(C(=O)c2ccccc2)c1C | 4 | -4 | -2 | 15 | 97 | 14* | 36*
COc1cccc(C(C(=O)NCC2CCCO2)N(C(=O)Cn2nnc3ccccc32)c2ccc(NC(C)=O)cc2)c1OC (configuration not stated) | 3 | 3 | 7 | 2 | -4 | 15* | 9
COC(=O)c1cc2sccc2n1CC(=O)Nc1ccc(OC)c(OC)c1OC | -9 | -4 | -11 | 1 | 1 | 14* | -4
Cc1nc2ccccc2n1CC(O)Cn1c2ccccc2c2ccccc21 (configuration not stated) | -14 | -2 | -4 | 1 | -4 | -3 | .
O=C1N=C(N2CCOCC2)S/C1=C\c1cccs1 | . | . | 15 | 6 | -4 | 2 | .
CC(C)C12CN(C(=O)c3ccccc3[N+](=O)[O-])CC(C(C)C)(CN(C(=O)c3ccccc3[N+](=O)[O-])C1)C2=O | -1 | 2 | -2 | 4 | -2 | 29* | 35*
Cc1nc(NC(=O)c2cccc(-c3cc4ccccc4oc3=O)c2)ccc1Br | 1 | 6 | 84* | -5 | 3 | -2 | .
CC1CCC2C(=O)NC(Cc3ccccc3)C(=O)N2C1c1ccccc1 (configuration not stated) | 6 | 6 | . | . | . | . | .
O=C(Nc1cccc(Cl)c1N1CCCC1)c1cc2ccccc2o1 | 89* | -12 | -2 | 8 | 82 | 0 | .
Cc1ccc(C)c(OC(C)C(=O)Nc2nccs2)c1 (configuration not stated) | 2 | -1 | 2 | 3 | 1 | 13* | 0
CCCCN1C(=O)/C(=C/C=C2\SCCN2C)SC1=S | -7 | -11 | 530* | 20 | . | 3 | .
COc1ccc(C(=O)Oc2cccnc2)cc1 | 0 | -2 | -5 | 15 | 0 | 25* | 39*
